Laboratory results taken from PubChem BioAssay AID1159580 (chemical genetic matrix, 2015).
The whole screen tested about 5,500 compounds, of which about 2,000 (36%) were called active. About 18% were inconclusive and are not listed. The list shows a part of the results. Values without a mark were called inactive. Rule as the data show it: active = normalized growth mostly below about 0.91 (no sharp cut-off); inconclusive = no clear call, values can overlap the other calls; inactive = mostly above about 0.92.

Assay: chemical genetic growth profiling, strain panel (AID 1159580);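 also: tested at 20 µM; growth read once vehicle control cultures reached saturation at 30 °C; 1 = growth at the plate median or of vehicle wells; lower values mean less growth of the strain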
Details: growth OD

## CCc1ccc2c(O)c3c(cc2c1C(=O)OC)C(=O)c1c(O)ccc(O)c1C3=O
S. cerevisiae deletion strains, locus YJR066W, strain TOR1, hits give low values
  normalized growth: 0.895
S. cerevisiae deletion strains, locus YJR075W, strain HOC1, hits give low values
  normalized growth: 0.981
S. cerevisiae deletion strains, locus YKL068W, hits give low values
  normalized growth: 0.99
S. cerevisiae deletion strains, locus YKL085W, strain MDH1 (second series), hits give low values
  normalized growth: 1.05
S. cerevisiae deletion strains, locus YKL085W, strain MDH1, hits give low values
  normalized growth: 1.05
S. cerevisiae deletion strains, locus YKL160W, strain elf1, hits give low values
  normalized growth: 0.996
S. cerevisiae deletion strains, locus YKR001C, strain vps1, hits give low values
  normalized growth: 0.99
S. cerevisiae deletion strains, locus YKR026C, strain gcn3, hits give low values
  normalized growth: 0.979
S. cerevisiae deletion strains, locus YKR091W, strain srl3, hits give low values
  normalized growth: 0.995
S. cerevisiae deletion strains, locus YLL001W, strain dnm1, hits give low values
  normalized growth: 0.973
S. cerevisiae deletion strains, locus YLL026W, hits give low values
  normalized growth: 0.983
S. cerevisiae deletion strains, locus YLL041C, strain sdh2, hits give low values
  normalized growth: 0.999
S. cerevisiae deletion strains, locus YLR027C, strain aat2, hits give low values
  normalized growth: 0.994
S. cerevisiae deletion strains, locus YLR039C, strain RIC1, hits give low values
  normalized growth: 0.961
S. cerevisiae deletion strains, locus YLR058C, strain SHM2, hits give low values
  normalized growth: 0.956
S. cerevisiae deletion strains, locus YLR102C, strain apc9, hits give low values
  normalized growth: 0.999
S. cerevisiae deletion strains, locus YLR113W, strain HOG1, hits give low values
  normalized growth: 0.988
S. cerevisiae deletion strains, locus YLR221C, strain rsa3, hits give low values
  normalized growth: 0.969
S. cerevisiae deletion strains, locus YLR258W, strain gsy2, hits give low values
  normalized growth: 0.989
S. cerevisiae deletion strains, locus YLR262C, strain YPT6 (second series), hits give low values
  normalized growth: 0.956
S. cerevisiae deletion strains, locus YLR262C, strain YPT6, hits give low values
  normalized growth: 0.95
S. cerevisiae deletion strains, locus YLR268W, strain sec22, hits give low values
  normalized growth: 0.98
S. cerevisiae deletion strains, locus YLR320W, strain mms22, hits give low values
  normalized growth: 0.98
S. cerevisiae deletion strains, locus YLR330W, strain CHS5, hits give low values
  normalized growth: 1
S. cerevisiae deletion strains, locus YLR342W, strain FKS1 (second series), hits give low values
  normalized growth: 0.977
S. cerevisiae deletion strains, locus YLR342W, strain FKS1, hits give low values
  normalized growth: 0.968
S. cerevisiae deletion strains, locus YLR357W, strain rsc2, hits give low values
  normalized growth: 0.878
S. cerevisiae deletion strains, locus YLR370C, strain arc18, hits give low values
  normalized growth: 0.949
S. cerevisiae deletion strains, locus YLR371W, strain rom2, hits give low values
  normalized growth: 0.995
S. cerevisiae deletion strains, locus YLR384C, strain iki3, hits give low values
  normalized growth: 1
S. cerevisiae deletion strains, locus YLR418C, strain cdc73, hits give low values
  normalized growth: 0.932
S. cerevisiae deletion strains, locus YML016C, strain PPZ1, hits give low values
  normalized growth: 0.983
S. cerevisiae deletion strains, locus YML032C, strain rad52, hits give low values
  normalized growth: 0.932
S. cerevisiae deletion strains, locus YML120C, strain ndi1, hits give low values
  normalized growth: 0.999
S. cerevisiae deletion strains, locus YML124C, strain tub3, hits give low values
  normalized growth: 0.998
S. cerevisiae deletion strains, locus YMR058W, strain fet3, hits give low values
  normalized growth: 0.762 (active)
S. cerevisiae deletion strains, locus YMR078C, strain ctf18, hits give low values
  normalized growth: 0.997
S. cerevisiae deletion strains, locus YMR125W, strain sto1, hits give low values
  normalized growth: 1.01
S. cerevisiae deletion strains, locus YMR129W, hits give low values
  normalized growth: 0.966
S. cerevisiae deletion strains, locus YMR205C, strain PFK2, hits give low values
  normalized growth: 0.984
S. cerevisiae deletion strains, locus YMR223W, strain ubp8, hits give low values
  normalized growth: 0.933
S. cerevisiae deletion strains, locus YMR231W, strain pep5, hits give low values
  normalized growth: 0.995
S. cerevisiae deletion strains, locus YMR307W, strain GAS1, hits give low values
  normalized growth: 0.998
S. cerevisiae deletion strains, locus YNL067W, strain RPL9B, hits give low values
  normalized growth: 0.973
S. cerevisiae deletion strains, locus YNL071W, strain lat1, hits give low values
  normalized growth: 1
S. cerevisiae deletion strains, locus YNL153C, strain GIM3, hits give low values
  normalized growth: 0.954
S. cerevisiae deletion strains, locus YNL183C, strain NPR1, hits give low values
  normalized growth: 0.908
S. cerevisiae deletion strains, locus YNL209W, strain ssb2, hits give low values
  normalized growth: 0.981
S. cerevisiae deletion strains, locus YNL233W, strain BNI4, hits give low values
  normalized growth: 0.98
S. cerevisiae deletion strains, locus YNL248C, strain rpa49, hits give low values
  normalized growth: 0.961
S. cerevisiae deletion strains, locus YNL250W, strain rad50, hits give low values
  normalized growth: 0.972
S. cerevisiae deletion strains, locus YNL271C, strain bni1, hits give low values
  normalized growth: 0.965
S. cerevisiae deletion strains, locus YNL298W, strain CLA4, hits give low values
  normalized growth: 0.985
S. cerevisiae deletion strains, locus YNL307C, strain MCK1, hits give low values
  normalized growth: 1
S. cerevisiae deletion strains, locus YNL322C, strain KRE1 (second series), hits give low values
  normalized growth: 0.979
S. cerevisiae deletion strains, locus YNR049C, strain mso1, hits give low values
  normalized growth: 0.967
S. cerevisiae deletion strains, locus YNR052C, strain pop2, hits give low values
  normalized growth: 0.984
S. cerevisiae deletion strains, locus YOL006C, strain TOP1, hits give low values
  normalized growth: 1.07
S. cerevisiae deletion strains, locus YOL012C, strain htz1
  normalized growth: 0.673
S. cerevisiae deletion strains, locus YOL147C, strain pex11, hits give low values
  normalized growth: 1.01
S. cerevisiae deletion strains, locus YOR001W, strain rrp6, hits give low values
  normalized growth: 0.973
S. cerevisiae deletion strains, locus YOR061W, strain CKA2, hits give low values
  normalized growth: 0.957
S. cerevisiae deletion strains, locus YOR069W, strain VPS5, hits give low values
  normalized growth: 0.999
S. cerevisiae deletion strains, locus YOR070C, strain gyp1, hits give low values
  normalized growth: 0.988
S. cerevisiae deletion strains, locus YOR080W, strain dia2, hits give low values
  normalized growth: 0.991
S. cerevisiae deletion strains, locus YOR083W, strain WHI5, hits give low values
  normalized growth: 0.98
S. cerevisiae deletion strains, locus YOR106W, strain vam3, hits give low values
  normalized growth: 0.964
S. cerevisiae deletion strains, locus YOR136W, strain idh2, hits give low values
  normalized growth: 1.01
S. cerevisiae deletion strains, locus YOR144C, strain elg1, hits give low values
  normalized growth: 0.993
S. cerevisiae deletion strains, locus YOR184W, strain ser1, hits give low values
  normalized growth: 0.965
S. cerevisiae deletion strains, locus YOR231W, strain MKK1, hits give low values
  normalized growth: 0.965
S. cerevisiae deletion strains, locus YOR265W, strain rbl2, hits give low values
  normalized growth: 0.987
S. cerevisiae deletion strains, locus YOR270C, strain vph1, hits give low values
  normalized growth: 0.827
S. cerevisiae deletion strains, locus YOR290C, strain snf2, hits give low values
  normalized growth: 0.929
S. cerevisiae deletion strains, locus YOR316C, strain cot1, hits give low values
  normalized growth: 0.992
S. cerevisiae deletion strains, locus YPL051W, strain arl3, hits give low values
  normalized growth: 0.953
S. cerevisiae deletion strains, locus YPL078C, strain atp4, hits give low values
  normalized growth: 0.977
S. cerevisiae deletion strains, locus YPL106C, strain sse1, hits give low values
  normalized growth: 0.974
S. cerevisiae deletion strains, locus YPL240C, strain hsp82, hits give low values
  normalized growth: 0.983
S. cerevisiae deletion strains, locus YPL241C, strain CIN2, hits give low values
  normalized growth: 0.99
S. cerevisiae deletion strains, locus YPL256C, strain CLN2, hits give low values
  normalized growth: 1.03
S. cerevisiae deletion strains, locus YPR119W, strain clb2, hits give low values
  normalized growth: 1
S. cerevisiae deletion strains, locus YPR141C, strain kar3, hits give low values
  normalized growth: 0.979
S. cerevisiae deletion strains, locus YPR163C, strain tif3, hits give low values
  normalized growth: 1.01
S. cerevisiae deletion strains, locus YPR167C, strain met16, hits give low values
  normalized growth: 0.965
S. cerevisiae deletion strains, strain wtn01, hits give low values
  normalized growth: 1
S. cerevisiae strains, strain wild type, hits give low values
  normalized growth: 0.971
